IL1B secr inh = inhibitors of inflammasome signaling (IL-1 beta secretion); AID 743279; THP-1 LPS/ATP IL-1B secretion, AlphaLISA, 16 h; stronger effect = lower value; activity change, % at 57.5 µM; actives 4.7% (n = 360,000); in the data active = activity change below about -50%; inconclusive = mostly about -30% to -49%
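THP-1 cells pretreated 1 hr with compounds (up to 57.5 uM final), then stimulated with LPS (250 ng/mL final) plus ATP (1.25 mM final); secreted IL-1B measured by AlphaLISA after 16 hr, decreased signal indicating inhibition.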
DT40 TDP1 CPT = growth inhibition of DT40 Tdp1-/-;hTDP1 cells with camptothecin (screen for TDP1 inhibitors). chicken DT40 Tdp1-/-;hTDP1 cells + 20 nM CPT, ATP luminescence, 48 h. Potency, µM (series often up to 46.2 µM), usual class: inhibitors. actives 12% (n = 420,000). AID 686979; also: nearly all actives have a fitted effect of over 55% in size
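Chicken DT40 Tdp1-/- cells stably complemented with human TDP1 were seeded at 400 cells/well in medium containing 20 nM camptothecin, exposed to pin-transferred compounds, and grown at 37 °C for at least 48 hr. Viability was read as ATP luminescence.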
HepG2 viability = HepG2 cytotoxicity, counter-screen for TGF-b inhibitors; AID 588856; actives 0.76% (n = 410,000); Potency, µM (highest dose often 46.1 µM), usual class: cytotoxic; HepG2 CAGA-GFP viability, ATP luminescence, 18 h
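CellTiter-Glo luminescence gave cytotoxicity after 18 hours at 37 degrees C. The cells were HepG2 CAGA-GFP in 1% FBS DMEM, stimulated with 500 pg/mL TGF-beta after compound addition. %Activity was normalised to no-cell wells (complete cell-killing) and DMSO (no toxicity), and curves were fitted and classified.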
TGFb SMAD3 inh = blocks TGF-b signaling. HepG2 CAGA-GFP TGF-b/SMAD3 reporter, GFP fluorescence, 18 h; TGF-beta stimulated, 500 pg/mL final. Potency, µM (top dose mostly 46.1 µM), hits mostly inhibitors. actives 1.2% (n = 410,000). AID 588855; also: nearly all actives have a fitted effect of over 65% in size
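TGF-beta reporter screen: HEPG2 CAGA-GFP, 1% FBS, 500 pg/mL TGF-beta final, 18 h; per-cell GFP summed per well; curves fitted and categorized by class.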
DT40 TDP1 no CPT = qHTS for Inhibitors of human tyrosyl-DNA phosphodiesterase 1 (TDP1): qHTS in cells in absence of CPT | DT40 Tdp1-/- hTDP1 cells, no CPT, ATP luminescence, 48 h | Potency, µM (doses to about 46.2 µM), most hits filed as inhibitors | actives 15% (n = 420,000) | AID 686978, 2013; also: nearly all actives have a fitted effect of over 55% in size
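Chicken DT40 Tdp1-/- cells stably complemented with human TDP1 were seeded at 400 cells/well with DMSO in place of 20 nM camptothecin. After compound pinning, cells grew at least 48 hr at 37 °C; viability read by CellTiter-Glo luminescence.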
TDP1 inh = TDP1 (human) enzyme inhibition; Q9NUW8; recombinant TDP1, AlphaScreen DNA substrate cleavage; Potency, µM (series often up to 130 µM), actives largely listed as inhibitors; actives 0.28% (n = 350,000); also: nearly all actives have a fitted effect of over 40% in size
Target sequence (Q9NUW8 whole entry, looked up): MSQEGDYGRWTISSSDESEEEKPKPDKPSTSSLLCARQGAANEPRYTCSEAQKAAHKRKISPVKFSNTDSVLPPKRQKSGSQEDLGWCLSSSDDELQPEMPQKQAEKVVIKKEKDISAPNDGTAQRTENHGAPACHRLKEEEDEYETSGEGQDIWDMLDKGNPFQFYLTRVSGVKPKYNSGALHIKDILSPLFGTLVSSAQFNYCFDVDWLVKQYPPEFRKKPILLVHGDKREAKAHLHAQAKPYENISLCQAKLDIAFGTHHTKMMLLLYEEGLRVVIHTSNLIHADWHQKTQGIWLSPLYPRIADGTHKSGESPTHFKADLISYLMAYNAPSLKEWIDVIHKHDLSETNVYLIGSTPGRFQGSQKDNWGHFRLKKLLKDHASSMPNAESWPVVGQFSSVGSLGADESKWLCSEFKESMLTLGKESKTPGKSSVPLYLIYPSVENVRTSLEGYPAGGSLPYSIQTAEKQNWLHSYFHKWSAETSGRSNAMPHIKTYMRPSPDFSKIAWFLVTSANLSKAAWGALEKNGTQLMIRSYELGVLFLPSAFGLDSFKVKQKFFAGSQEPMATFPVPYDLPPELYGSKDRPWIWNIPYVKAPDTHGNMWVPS
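Enzyme-compound mixtures sat 15 min at room temperature, followed by a 5 min reaction with 15 nM final substrate and 10 min with AlphaScreen beads. Recombinant human Tdp1 was used at 1 nM final.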
Numbers stand for hits; i = inactive; ? = inconclusive; nt = no result shown; [ ] = dose if it differs, or a comment. In the library only some 18% were active in any assay of this set; here they are far more common. Unless noted, calls follow the shape of the dose curve; as a rule, active = well fitted curve in the direction sought with a large enough effect; inconclusive = small, poorly fitted or top-dose-only effect, or another doubt; inactive = no such curve, though single readings can be large; an effect the other way counts as inactive or inconclusive.

SMILES	IL1B secr inh	DT40 TDP1 CPT	HepG2 viability	TGFb SMAD3 inh	DT40 TDP1 no CPT	TDP1 inh
COc1ccccc1NC(=O)c1c(Nc2ccccc2F)sc(C(=O)Nc2cccc(Cl)c2)c1N	?	?	i	15.8µM	25.9µM	i
NC(=O)c1ccsc1NC(=O)COC(=O)/C=C/c1ccccc1	i	?	i	i	18µM	i[0.505 µM]
Cc1cc(C)c(C(=O)CSc2nc3ccccc3c(=O)[nH]2)cc1C	i	i	i	i	?	i
CCC1CCc2sc(C(=O)N(C)CC(=O)Nc3ccc(OC)cc3)cc2C1 (stereo not drawn)	i	?	i	i	20.6µM	i
CCOC(=O)Cc1csc(NC(=O)Nc2ccc(OC(F)(F)F)cc2)n1	i	?	i	i	18µM	i
CCN(CC(=O)Nc1c(F)cccc1F)C(=O)CCNC(=O)c1ccco1	i	i	i	i	i	i
COc1ccc(OC)c(NC(=O)C2CCCN(S(=O)(=O)c3c(C)nn(C)c3C)C2)c1 (stereo not drawn)	i	?	i	i	21µM	i
COc1cc(C(=O)Nc2ccc3c(c2)N(C(=O)CCN(C)C)c2ccccc2CC3)cc(OC)c1OC	-60	i	i	i	i	i
Cc1ccc(NC(=O)CSc2n[nH]c(-c3ccco3)n2)cc1	i	i	i	i	i	i
COc1ccc2nc(N3CCCC(C(=O)NCCCN4C(C)CCCC4C)C3)sc2c1 (stereo not drawn)	-70	i	i	i	i	i
COc1cc(-c2cnc3ccccc3c2)cc2c1OCCN(C(=O)Cn1nccc1C)C2	nt	i[9.04 µM]	nt	nt	i	nt
Cc1cccc(C)c1NC(=O)C1c2cccc[n+]2CC(=O)N1Cc1cccs1 (stereo not drawn)	i	?	i	i	?	i
COc1ccc(-c2cn(CCCOCc3ccccc3)nn2)cc1	i	?	i	i	?	nt
CC1(C(=O)NS(=O)(=O)c2ccccc2Cl)CCN1C(=O)C/C=C/c1ccccc1 (stereo not drawn)	i	i	i	i	i	nt
Cc1cccc(NC(=O)CSc2cn(CC(=O)N3CCCCCC3)c3ccccc23)c1	nt	i	i	i	i	i
CCN(CC)CCNC(=O)c1ccc(NC(=O)C2CC(=O)N(c3ccc4c(c3)OCCO4)C2)cc1 (stereo not drawn)	i	i	i	i	i	i
CC(/C=N/NC(=O)c1ccccc1C)=C\c1ccccc1	i	?	i	i	?	nt
O=C1C(c2ccc(F)cc2)N(Cc2ccc3c(c2)OCO3)C(=O)CN1C1CCCCCC1 (stereo not drawn)	i	?	i	i	15µM	i
COc1ccc(C2c3c(n(C)c4ccccc34)C(=O)N2CC(=O)Nc2cccc(Cl)c2C)cc1 (stereo not drawn)	nt	?	i	i	?	i
O=c1c2c([N+](=O)[O-])cc([N+](=O)[O-])cc2sn1Cc1ccccc1	-105	5.2µM	16µM	?	5.2µM	nt
Cc1ccc(C(=O)Nc2cnn(-c3ccc(C(=O)NCc4nc(-c5ccccc5)n[nH]4)cc3)c2)c(C)c1	nt	0.92µM	nt	nt	1.8µM	nt
Cc1ccc(NC(=O)C2(C)CCN2C(=O)Cc2ccc(-c3ccccc3)cc2)cc1 (stereo not drawn)	i	16.4µM	i	?	16.4µM	nt
CC(=O)c1ccc(NC(=O)Cn2cc(S(=O)(=O)Cc3cccc(Cl)c3)c3ccccc32)cc1	nt	23.1µM	i	?	23.1µM	i
CCc1ccc([C@@H]2CC=C(C(=O)O)CN2S(=O)(=O)c2ccc(C)cc2)cc1	i	i	i	?	i	i
C[C@H](NC(=O)c1nc[nH]c1C(=O)N[C@@H](Cc1ccccc1)C(=O)OC(C)(C)C)C(=O)OCc1ccccc1	i	?	i	?	18µM	nt
SMILES	IL1B secr inh	DT40 TDP1 CPT	HepG2 viability	TGFb SMAD3 inh	DT40 TDP1 no CPT	TDP1 inh
CCOc1ccc(NC(=O)CN(C)C(=O)CC(NC(=O)c2ccccc2)c2ccccc2)cc1OCC (stereo not drawn)	i	i	i	i	i	nt
COc1ccc(S(=O)(=O)N(C)C[C@H]2Oc3ccc(NC(=O)c4ccncc4)cc3C(=O)N([C@H](C)CO)C[C@@H]2C)cc1	i	i	i	i	i	i
O=C(CNC(=S)NC(=O)c1ccc(Cl)cc1)c1ccccc1	i	i	i	i	?	i
O=C(NNc1c2ccccc2nc2ccccc12)c1ccccc1O	i	?	i	?	21µM	i
CC(NC(=O)CCCCCCN1C(=O)c2ccccc2C1=O)c1ccc2c(c1)CCCC2 (stereo not drawn)	i	23µM	i	?	?	i
CCC(C)NC(=O)c1sc2nc(C)c(C(=O)Nc3ccc(C)cc3C)c(-c3ccc(Cl)cc3)c2c1N (stereo not drawn)	nt	23.1µM	i	i	?	i
COC(=O)c1ccc(/C=C2\SC(=S)N(CCCC(=O)NCCCN3CCOCC3)C2=O)cc1	i	?	i	i	23µM	nt
COc1ccc(C=CC(=O)c2ccc(OCc3ccccc3)c(OC)c2)cc1OC	i	26µM	i	i	18µM	nt
COc1cccc(CN2CCC(Oc3ccc(C(=O)N4CCCCC4)cc3)CC2)c1O	i	i	i	i	i	i
COc1cccc(CC2(CO)CCCN(Cc3cc4ccccc4[nH]3)C2)c1 (stereo not drawn)	-53.5	?	i	11.2µM	?	nt
CCc1ccc(C2Sc3ccccc3NC3=C2C(=O)c2ccccc23)cc1 (stereo not drawn)	nt	16µM	i	11µM	?	i
CCCCn1c(N)c(N(CCOC)C(=O)c2ccc(N3CCCC3)c([N+](=O)[O-])c2)c(=O)[nH]c1=O	i	i	i	i	i	i
COc1ccc(NC(=S)NC(NC(=O)c2ccc(Cl)cc2Cl)C(Cl)(Cl)Cl)c([N+](=O)[O-])c1 (stereo not drawn)	-95	?	i	11µM	?	i
O=C1N=c2ccccc2=C1c1sc(Nc2ccc(O)cc2)nc1O	i	i	i	?	i	i
COc1ccc(NC(=S)NC(NC(=O)CCl)C(Cl)(Cl)Cl)c([N+](=O)[O-])c1 (stereo not drawn)	-50	?	i	?	?	nt
CC(=O)c1cccc(Nc2ncnc3c2cnn3-c2cccc(Cl)c2)c1	nt	?	i	i	?	i
Fc1ccc(Nc2cncc(-c3ccsc3)c2)cc1Cl	i	16µM	i	?	18µM	nt
CCOC(=O)Cc1csc(N/N=C\c2cccc(Br)c2)n1	i	13µM	i	i	?	i

Source: PubChem BioAssay
